We go through five compounds from PubChem BioAssay (NCATS).

A short description of test [1]: U-118MG Cancer Cell Toxicity qHTS against the NCATS CANVASS Library (AID 1347351). Note: potency is the fitted concentration of half-maximal effect. Put shortly:
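Viability read-out: CellTiter-Glo luminescence after 72 h compound exposure at 37 °C/5% CO2. Cells plated at 1000/well, 4 h pre-incubation; 11-point titration. Bortezomib served as control.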

Test [2] can be described thus: HPAF-II 24hr Apoptosis Induction qHTS against the NCATS CANVASS Library (AID 1347356). Put shortly: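 Luminescent caspase-3/7 signal (DEVD substrate, Caspase-Glo) served as read-out, taken 15 min after reagent addition to HPAF-II cells exposed 24 h to compounds.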
For orientation: Quantitative high-throughput screening tests each substance at several concentrations.

The nature of test [3]: HEK293 18hr Apoptosis Induction qHTS against the NCATS CANVASS Library (AID 1347357). Put shortly:
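Caspase-3/7 luminescence (DEVD substrate, Caspase-Glo) after 18 h compound exposure of HEK293 cells, 500 cells/well; 11-point series; doxorubicin titration as control.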

The nature of test [4]: HPAF-II 18hr Apoptosis Induction qHTS against the NCATS CANVASS Library (AID 1347360). Put shortly:
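Caspase-Glo 3/7 luminescence (DEVD substrate) after 15 min RT; HPAF-II, 500 cells/well, 18 h compound exposure at 37 degrees C, qHTS series; doxorubicin control 0.1nM - 4uM.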

A short description of test [5]: HEK293 12hr Apoptosis Induction qHTS against the NCATS CANVASS Library (AID 1347361). Put shortly: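 500 HEK293 cells/well; cpds pin-transferred, 11-pt conc series; 12 h, 37 degrees C/5% CO2; Caspase-Glo 3/7 added, 15 min RT dark; luminescence.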
A short description of test [6]: KB-3-1 Cancer Cell Toxicity qHTS against the NCATS CANVASS Library (AID 1347366). Note: series mostly up to about 46 µM; nearly all actives have a fitted effect of over 75% in size. In outline:
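500 KB-3-1 cells/well; compounds pin-transferred, 11-pnt series; 72 hr, 37C/5% CO2; CellTiter-Glo, 10 min RT; luminescence read-out.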

Test [7] is described as follows: MCF7 Cancer Cell Toxicity qHTS against the NCATS CANVASS Library (AID 1347369). Note: potency is the fitted concentration of half-maximal effect. Put shortly: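 Luminescent ATP signal (CellTiterGlo) served as the cytotoxicity read-out after MCF7 breast cancer cells had been incubated 72 hr at 37C with natural products in an 11-point titration.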
Test [8] can be described thus: qHTS for ATAD5 Antagonist screened against the NCATS CANVASS Library (AID 1347370). Note: nearly all actives have a fitted effect of over 65% in size. Note: potency is the fitted concentration of half-maximal effect. Put shortly: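 HEK293T cells with stably integrated ATAD5-luciferase reporter, 2000/well, 5 h attachment; compounds plus 10 µM 5-fluorouridine, 16 h at 37 °C. Luciferase luminescence read, with CellTiter-Fluor viability read first.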
The nature of test [9]: J3T Cancer Cell Toxicity qHTS against the NCATS CANVASS Library (AID 1347371). Note: potency is the fitted concentration of half-maximal effect. Put shortly: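 Cells plated at 500 per well, compounds pin-transferred, plates incubated 72 hr at 37C, then CellTiterGlo added and luminescence read to measure ATP content.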
The target of test [10] is Nuclear receptor subfamily 1 group I member 3 (Homo sapiens) (UniProt Q14994). In words: qHTS for Constitutive Androstane Receptor (CAR) Antagonist screened against the NCATS CANVASS Library (AID 1347372).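 Note: cells stimulated with 50 nM CITCO agonist so inhibition reflects antagonism; series mostly up to about 46 µM.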 Put shortly: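 HepG2 cells stably carrying hCAR and a CYP2B6-2.2kb luciferase reporter were exposed to compounds plus 50 nM CITCO for 24hr at 37C. CAR activity was read by ONE-Glo luminescence, with viability measured first by CellTiter-Fluor.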

Test [11] shares this target. In words: qHTS for Constitutive Androstane Receptor (CAR) Agonist screened against the NCATS CANVASS Library (AID 1347373).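 Note: every well also contained 1.5 µM PK11195 alongside the test compound.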 Put shortly: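 HepG2-hCAR-CYP2B6 cells, 2500/well, attached 4hr; cpd + PK11195 1.5uM final; 24hr 37C 5% CO2. CellTiter-Fluor viability read, then ONE-Glo luminescence for CAR activation.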
Test [12] is described as follows: 10-beta competent E. coli microbial cell viability qHTS against the NCATS CANVASS Library (AID 1347376). Note: series mostly up to about 46 µM. In outline: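 E. coli 10-beta, 0.2 OD; cpds 11-pt; o/n 37C, 5% CO2; BacTiter-Glo 20 min RT; luminescence (ATP) = viable cells. Daunomycin ctrl.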
Test [13] is described as follows: qHTS for H2AX Agonists against the NCATS CANVASS Library (AID 1347378). Put shortly:
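TR-FRET readout (ex 320 nm, em 665/620 nm ratio) of phospho-H2AX (S139) in CHO-K1 lysates. Cells treated 3 hr at 37C with compound titration, 0.76% DMSO; lysis 30 min, antibody detection 24 hr at RT.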

A short description of test [14]: qHTS for Inflammasome Signaling Inhibitors: IL-1-beta AlphaLISA screen against the NCATS CANVASS Library (AID 1347379).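 For Potency: secreted IL-1B measured as AlphaLISA emission at 615 nm; potency is the fitted concentration of half-maximal effect.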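 Note: human THP-1 cells primed with LPS then triggered with ATP.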 Put shortly:
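THP-1 cells pretreated 1 hr with compound (up to 57.5 uM final), then stimulated with LPS (250 ng/mL final) and ATP (1.25 mM final). Secreted IL-1B measured by AlphaLISA after 16 hr; glyburide as positive control.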

The nature of test [15]: Cytotoxicity qHTS for assessment of Hepg2 cells membrane integrity screened against the NCATS CANVASS Library (AID 1347387). Put shortly:
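qHTS, 11-pt conc. series, 0.59 nM - 46 uM final; HepG2 2000 cells/well, overnight attachment; 5 hr compound exposure 37C/5% CO2; CytoTox-ONE, 10 min RT; fluorescence ex560/em590 = LDH from damaged membranes.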

Test [16] can be described thus: Secretion counterscreen for inhibitors of the SERCaMP assay screened against the NCATS CANVASS Library (AID 1347390).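 Note: light from luciferase secreted into medium read as a measure of general secretion.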 Note: potency is the fitted concentration of half-maximal effect. In outline: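 Luminescence from constitutively secreted GLuc in SH-SY5Y-GLuc STOP cells, read after coelenterazine addition, served as read-out. Compounds tested 0.001 - 77 uM for 20 h at 37C; Brefeldin A as positive control.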
In general terms: A counterscreen serves to expose hits that act by an unwanted route or on another target.

Test [17] in a line: Vero-766 cells viability qHTS against the NCATS CANVASS Library: Counterscreen for Zika virus inhibition assay (AID 1347394). Note: nearly all actives have a fitted effect of over 60% in size. Note: potency is the fitted concentration of half-maximal effect. Put shortly: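 CellTiter-Glo luminescence, lower signal indicating cytotoxicity. Vero 766 cells without Zika virus, 1000 cells/well, plated overnight, then treated 72 h at 37C across an 11-point series.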
Test [18] is described as follows: Viability qHTS for inhibitors of the SERCaMP assay screened against the NCATS CANVASS Library (AID 1347400). Note: nearly all actives have a fitted effect of over 70% in size. Note: potency is the fitted concentration of half-maximal effect. Put shortly: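 SH-SY5Y SERCaMP MJH297 cells, 1000/well; 4 h settle, 37C/5% CO2; pin-transferred cpds; 48 h; CellTiter-Glo lum. Pos ctrl bortezomib 0.0001 - 4.6 uM.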
Test [19] is described as follows: Redox Reaction Profiling qHTS: Assay Interference Panel against the NCATS CANVASS Library (AID 1347401). Put shortly:
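Resazurin (5 uM) conversion to resorufin measured with 200 uM DTT in 50 mM HEPES pH 7.3, 50 mM NaCl. Compounds tested in 11-point qHTS series. Fluorescence (ex 525/em 598 nm) read before and after 15 min dark incubation.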

The test system of test [20] is NAD(P)H diaphorase (Clostridium kluyveri). In words: Diaphorse counterscreen qHTS: Assay Interference Panel against the NCATS CANVASS Library (AID 1347362). Put shortly:
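Clostridium kluyveri diaphorase in PBS with 0.01% Tween-20 was preincubated 15 min at room temperature in the dark with compounds (11-point series). Resorufin fluorescence (ex 525/20, em 598/25) was read 5 min after adding resazurin/NADH.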

Results filed as inconclusive are left out. A number with no mark means an inactive call. The source made the active and inactive calls. Calls come from the whole dose curve; as a rule, active = well fitted curve in the direction sought with a large enough effect; inconclusive = small, poorly fitted or top-dose-only effect, or another doubt; inactive = no such curve, though single readings can be large; an effect the other way counts as inactive or inconclusive.

Chain of Nuclear receptor subfamily 1 group I member 3 (Homo sapiens) (Q14994 whole entry, looked up): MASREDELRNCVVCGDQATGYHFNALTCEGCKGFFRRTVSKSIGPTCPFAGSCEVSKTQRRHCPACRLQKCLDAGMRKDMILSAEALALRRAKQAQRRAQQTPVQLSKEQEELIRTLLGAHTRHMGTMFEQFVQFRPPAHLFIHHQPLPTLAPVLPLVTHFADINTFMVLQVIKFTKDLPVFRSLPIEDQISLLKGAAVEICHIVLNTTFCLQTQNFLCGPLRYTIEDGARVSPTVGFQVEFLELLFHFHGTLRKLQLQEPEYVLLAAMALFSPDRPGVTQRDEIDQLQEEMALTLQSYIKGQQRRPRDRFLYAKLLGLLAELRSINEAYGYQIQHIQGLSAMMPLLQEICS

Turning to `C/C(=C\CC[C@@H](C)[C@H]1CC[C@]2(C)C3=CCC4C(C)(C)[C@@H](O)C[C@@H](O)[C@]4(C)C3[C@H](O)C[C@@]12C)CO` (stereo partly specified), the Potency result in test [1], in [3], in [4], in test [6], in [7] and in test [8] was “inactive” in each case. The Potency entry in test [9], in test [10], in [11], in [13], in [14] and in test [16] was “inactive” in each case. Also, the Potency result in test [18] and in [19] was “inactive” in each case. For the same compound, the compound was classed as inactive in test [2], in test [5], in test [12] and in test [15]. Also, in test [17], the Potency is 33.1 µM (active).
For `CO[C@H]1[C@@H](OC(=O)/C(C)=C\[C@@H]2O[C@@H]2[C@H]2O[C@H]2C)[C@H](O)[C@H](OCC23C[C@@H]4[C@H](C)CC[C@H]4C4(C=O)CC2C=C(C(C)C)C34C(=O)O)O[C@@H]1C` (stereo partly specified), the Potency entry in [1], in test [3], in test [4], in test [20], in test [6] and in [7] was “inactive” in each case. Further, the Potency entry in test [8], in test [9], in [10], in [11], in [13] and in [14] was “inactive” each time. Besides, the Potency entry in test [16], in [17], in [18] and in [19] was “inactive” throughout. In addition, the compound was called inactive in test [2], in [5], in test [12] and in [15].
As to `CN1CC[C@]2(c3cccc4c3N[C@H]3N(C)CC[C@@]43[C@]34CCN(C)[C@H]3Nc3ccccc34)c3ccccc3N[C@H]12`, the Potency in test [1] is 7.49 µM (active); in test [7], 11.7 µM (active); in test [9], 9.35 µM (active); in test [14], 21.7 µM (active); in test [16], 19.3 µM (active); in [17], 20.9 µM (active). Also, in [18], the Potency was 15.2 µM (active). The result in test [2], in [5], in test [12] and in test [15] was inactive. Further, the Potency entry in [3], in [4], in [20], in test [8], in test [11] and in test [13] was “inactive” throughout. In addition, in [19], the Potency entry was “inactive”.
In the case of `C=C(C)CC[C@H](Cc1c(O)cc(O)c2c1O[C@H](c1ccc(O)cc1)CC2=O)C(=C)C`, the Potency result in [1], in [3], in [4], in [20], in test [7] and in test [10] was “inactive” each time. In addition, the Potency result in test [13], in test [14], in [16], in test [18] and in [19] was “inactive” each time. For the same compound, the result in test [2], in test [5], in test [12] and in test [15] was inactive. The Potency in [8] was 23.4 µM (active); in test [17], 18.6 µM (active).
`O=c1cc(-c2ccc(O)c(O)c2)oc2cc(O[C@@H]3O[C@H](CO)[C@@H](O)[C@H](O)[C@H]3O)cc(O)c12`: the Potency entry in test [1], in test [3], in test [4], in test [7], in [8] and in test [9] was “inactive” each time. Also, the Potency result in test [10], in [11], in test [13], in test [14], in test [16] and in [18] was “inactive” each time. Also, the Potency result in test [19] is “inactive”. Also, the outcome in [2], in test [5], in test [12] and in test [15] was inactive.
